Test results as given in PubChem BioAssay AID743332 (Broad Institute, 2014).
Potency and affinity values are given separately. The source made the active and inactive calls.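 Rule for the calls: active = at least 35% decrease in signal relative to neutral control well mean; inactive = the rest, opposite-direction activity included.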

The compounds below were run against Caspase-6 (Homo sapiens) (UniProt P55212) (assay: human caspase-6 inhibitors, dose response, biochemical, VEID-R110 fluorescence, dry powder retest (AID 743332)). Settings: purified caspase-6, Z-VEID-R110 cleavage fluorescence; series mostly up to 35 µM.
Chain of Caspase-6 (Homo sapiens) (P55212 24-179 limits assumed): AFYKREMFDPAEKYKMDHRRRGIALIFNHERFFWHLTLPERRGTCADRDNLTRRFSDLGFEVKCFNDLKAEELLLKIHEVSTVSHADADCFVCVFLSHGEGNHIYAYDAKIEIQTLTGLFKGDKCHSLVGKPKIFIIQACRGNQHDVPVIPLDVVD
Chain of Caspase-6 (Homo sapiens) (P55212 194-293 limits assumed): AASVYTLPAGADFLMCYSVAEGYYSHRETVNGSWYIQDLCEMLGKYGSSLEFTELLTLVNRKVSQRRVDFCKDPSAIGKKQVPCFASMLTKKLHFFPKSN

outcome, inactive:
Cc1ccc(C(=O)N2CCN(S(=O)(=O)c3ccccc3)CC2)cc1
O=C(C1COc2ccccc2O1)N1CCN(S(=O)(=O)c2ccccc2F)CC1 (stereo not drawn)
O=C(c1ccccc1)N1CCN(S(=O)(=O)c2cccnc2)CC1
O=C(c1ccccc1)N1CCCC(NS(=O)(=O)c2ccccc2)C1 (stereo not drawn)
O=C(c1ccccn1)N1CCN(S(=O)(=O)c2ccccc2)CC1
[O-][n+]1c2c(nn1-c1ccccc1)-c1nonc1CC2
CC(=O)Nc1ccc(S(=O)(=O)N2CCN(C(=O)c3ccc(C)cc3)CC2)cc1
Cc1ccc(C(=O)N2CCCN(S(=O)(=O)c3ccc(C)cc3)CC2)cc1
Cc1ccc(C(=O)N2CCN(S(=O)(=O)c3ccc4c(c3)OCCO4)CC2)cc1
Cc1ccc(C(=O)N2CCN(S(=O)(=O)c3ccc(C)cc3)CC2)cc1
CC(=O)Nc1ccc(S(=O)(=O)N2CCN(C(=O)c3ccccc3)CC2)cc1
O=C(c1ccoc1)N1CCN(S(=O)(=O)c2cccnc2)CC1
COc1ccc(C(=O)N2CCN(S(=O)(=O)c3ccccc3)CC2)cc1
O=C(c1cccnc1)N1CCN(S(=O)(=O)c2cccnc2)CC1
CC(=O)Nc1ccc(C(=O)N2CCN(S(=O)(=O)c3ccc(C)cc3)CC2)cc1
O=C(c1cccs1)N1CCN(S(=O)(=O)c2ccccc2)CC1
Cc1ccc(S(=O)(=O)N2CCN(C(=O)c3ccco3)CC2)cc1
COc1ccc(S(=O)(=O)N2CCN(C(=O)c3ccccc3)CC2)cc1
